Compound activity deposited in PubChem BioAssay by National Center for Advancing Translational Sciences (NCATS).
Gal4-VP16 FLuc: inhibits Gal4-VP16 luciferase reporter, ROR gamma counter-screen; AID 2546; Potency, µM (highest dose often 53.6 µM), inactives show at the top dose activity, negative = inhibition, usual class: inhibitors; 3.5% of 310,000 active; Drosophila S2 Gal4-VP16 UAS-luciferase, luminescence, 20 h;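 note: Gal4-VP16 expression switched on by copper sulfate through the metallothionein promoter; potency is the fitted concentration of half-maximal effect; % is set by controls: 0 for no effect and ±100 for the full control effect; nearly all actives have a fitted effect of over 50% in size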
RORg inh: inhibitors of mouse ROR gamma transcriptional activity. P51450. Drosophila S2 Gal4-RORgamma UAS-luciferase reporter, 20 h. Potency, µM (titrated, usually from 53.6 µM), inactives show at the top dose activity change, negative = inhibition, actives largely listed as inhibitors. 5.4% of 310,000 active. AID 2551; note: potency is the fitted concentration of half-maximal effect; % is set by controls: 0 for no effect and ±100 for the full control effect; nearly all actives have a fitted effect of over 60% in size
Target sequence (P51450 whole entry, looked up, the tested form may be a part): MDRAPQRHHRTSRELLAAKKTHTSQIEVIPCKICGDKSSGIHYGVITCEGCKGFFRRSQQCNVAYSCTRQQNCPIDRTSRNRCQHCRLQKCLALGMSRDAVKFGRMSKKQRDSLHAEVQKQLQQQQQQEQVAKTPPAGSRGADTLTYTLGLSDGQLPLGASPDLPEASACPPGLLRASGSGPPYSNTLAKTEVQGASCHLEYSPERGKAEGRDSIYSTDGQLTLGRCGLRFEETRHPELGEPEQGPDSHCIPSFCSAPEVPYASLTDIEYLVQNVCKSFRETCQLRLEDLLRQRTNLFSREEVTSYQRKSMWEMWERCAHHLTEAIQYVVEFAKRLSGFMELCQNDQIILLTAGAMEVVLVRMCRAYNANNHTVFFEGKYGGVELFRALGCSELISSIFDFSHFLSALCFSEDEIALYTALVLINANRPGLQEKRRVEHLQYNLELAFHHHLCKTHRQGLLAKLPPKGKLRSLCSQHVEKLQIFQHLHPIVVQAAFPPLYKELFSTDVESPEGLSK
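Schneider cells (Drosophila), stable Gal4 DBD–ROR gamma + UAS-luc; 1 hr cmpd preincubation; Cu2+ induction 700 uM final; 20 hr ambient; luminescence.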
Giardia killer: Giardia lamblia killing | Giardia lamblia trophozoite viability | activity change, % at 7.66 µM, hits read low | 0.15% of 340,000 active | AID 540267; in the data active = activity change below about -80%; inconclusive = between about -30% and that limit;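 note: parasites exposed to compound for two days anaerobically before the ATP read; % is set by controls: 0 for no effect and ±100 for the full control effect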
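Luminescence from cellular ATP indicates surviving trophozoites (100 cells/well) following 48 hrs anaerobic compound treatment at 37 deg C; signal develops 15-30 min at room temperature.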
ELG1 repair inh: inhibitors of ELG1-dependent DNA repair in HEK293T cells; 2.3% of 330,000 active; Potency, µM (top dose mostly 46.1 µM), without a hit: at the top dose activity change, negative = inhibition, usual class: inhibitors; HEK293T ELG1-luciferase reporter, luminescence, 16 h; DNA damage induced by 5-fluorouridine; AID 504467; note: potency is the fitted concentration of half-maximal effect; % is set by controls: 0 for no effect and ±100 for the full control effect; nearly all actives have a fitted effect of over 55% in size
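Step one: seed 2,000 cells per well. Step two: pin-transfer compound or DMSO alongside 5-fluorouridine. Step three: incubate 16 hr, 37 °C, 5% CO2. Step four: add ONE-Glo, wait 30 min, read luminescence.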
p53 reactivation: restores transcriptional activity of mutant p53; H1299 p53-A138V BP100-luciferase reporter, luminescence, 24 h; Potency, µM (highest dose often 92.2 µM), inactives show top-dose activity change, positive = activation, actives largely listed as activators; 0.063% of 320,000 active; AID 504706; note: potency is the fitted concentration of half-maximal effect; % of control where 0% means no effect; nearly all actives have a fitted effect of over 45% in size
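p53-null H1299 cells stably carrying temperature-sensitive p53-A138V and a BP100-luciferase reporter were pinned with compounds (4-point, 1:5 series) and held 24 hrs at 37 deg C. Luminescence was read 10 min after detection reagent.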
BRCA1 expr up: activators of BRCA1 expression. MCF7-BRCA1-FFLuc reporter, luminescence, 48 h; response scale: scaled: vehicle 0%, 10 µM genistein 100%. AID 624202. Potency, µM (top dose mostly 46.1 µM), inactives show at the highest dose activation, actives largely listed as activators. 1.1% of 380,000 active; note: potency is the fitted concentration of half-maximal effect; nearly all actives have a fitted effect of over 80% in size
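Luminescence from a BRCA1-driven firefly luciferase in MCF7 cells was the read-out, taken 15 min after substrate addition following 48 h compound exposure at 37 °C. Data were normalized to a 10 microM genistein control and DMSO vehicle.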
* marks the source's active call; other numbers are inactive results; u = inconclusive; x = not tested or not shown. A selection: hits, their analogues and other compounds. The true share with any hit is near 7.6%. Unless noted, calls come from the whole dose curve; as a rule, active = well fitted curve in the direction sought with a large enough effect; inconclusive = small, poorly fitted or top-dose-only effect, or another doubt; inactive = no such curve, though single readings can be large; an effect the other way counts as inactive or inconclusive.

SMILES	Gal4-VP16 FLuc	RORg inh	Giardia killer	ELG1 repair inh	p53 reactivation	BRCA1 expr up
Cc1cccc(NC(=S)N(CCN(C)C)Cc2cc3cccc(C)c3[nH]c2=O)c1	-5.9%	-10.6%	-17.6	13µM*	1.5%	-17.9%
COc1ccc(-c2cc3nc(-c4ccccc4)cc(N4CCCC(O)C4)n3n2)cc1 (centres undefined)	-24.2%	3.6%	-15.0	16.4µM*	-2.4%	-83.4%
c1cc2[nH]snc2c2nc(C3CC3)nc12	4.5%	10.3%	-14.7	5.8µM*	7.3%	33.2%
CCN(CC)c1ccc(/C=N/n2c(-c3ccccc3Br)n[nH]c2=S)cc1	-4.5%	1µM*	10.0	u	1.7%	-52.9%
COc1ccc(OC)c(-c2csc(N(CC3CCCO3)C(=O)Cc3ccccc3)n2)c1 (centres undefined)	-0.4%	-6.5%	7.4	u	-1.9%	-27.9%
COc1ccc(C(=O)NC(=S)N2CCCCC2)cc1	-8.3%	-20.6%	63.9	u	3.5%	57.2%
CCN(CC(=O)Nc1ccc(NC(C)=O)cc1)C(=O)c1ccc(N2C(=O)c3ccccc3C2=O)cc1	x	x	-7.7	x	x	0.7%
Cc1ccc(NC(=S)N2CCN(S(=O)(=O)c3ccc(C)cc3)CC2)cc1	-16.1%	12.6µM*	-7.2	-5.2%	-1.0%	-0.7%
COc1ccc(CCNC(=O)Cn2cccc2C(=O)c2ccccc2C)cc1OC	-3.0%	17.1%	-19.3	17.6%	-6.9%	-0.4%
CC1CCCCN1C(=S)NC(=O)c1cc(Br)ccc1Cl (centres undefined)	x	x	3.1	-12.8%	2.8%	16.4%
CC(C)C(=O)Nc1ccc(C(=O)N/N=C/c2cc(Br)cc(Br)c2O)cc1	u	u	-10.4	u	0.1%	-93.1%
CC(=O)Nc1ccc(-c2cn3cc(C)ccc3n2)cc1	u	7.08µM*	u	u	u	14.8%
Cc1ccc2nc(-c3ccccc3)cn2c1	2.82µM*	1.58µM*	u	u	-9.8%	u
Cc1cc(O)c(C(C)C)cc1N=Cc1cc([N+](=O)[O-])ccc1O	u	10µM*	13.7	9.9%	-0.1%	-58.3%
CCCCc1nnc(NC(=O)CCS(=O)(=O)c2ccc(C)cc2)s1	x	x	u	0.0%	u	-33.9%
Cc1ccc(-c2nc(-c3ccccc3)no2)cc1	12.6µM*	10µM*	-3.3	u	u	u
COC(=O)c1ccc(C(=O)NN)cc1	-2.9%	-28.8%	-2.0	-7.7%	8.2%	-5.7%
CCn1cc(CN2CCCC(C(=O)Nc3cccc(-n4cccn4)c3)C2)c(C)n1 (centres undefined)	0.2%	-1.8%	17.2	-2.9%	-6.5%	-13.8%
CC(NS(=O)(=O)c1ccc(OCC(=O)N2CCOCC2)c(Cl)c1)c1ccccc1 (centres undefined)	-11.5%	1.3%	-6.1	14.6µM*	-4.6%	-15.7%
Cc1sc(N/N=C/c2cc([N+](=O)[O-])ccc2O)nc1-c1ccccc1	0.708µM*	0.282µM*	19.3	u	19.6%	-37.0%
Cc1n[nH]c(=S)n(/N=C/c2cccc([N+](=O)[O-])c2)c1=O	6.1%	18.6%	7.8	-15.5%	-3.1%	0.0%
CCCCN1C(=S)NC[C@@H]1Cc1cccc2ccccc12	11.2µM*	3.16µM*	4.7	25.0%	11.0%	67.2%
COc1ccc2c(Cl)c(C(N)=O)sc2c1	14.8%	33.5%	10.0	-0.4%	13.2%	10µM*
COc1ccc2nc(NC(=O)c3ccccc3O)sc2c1	u	7.08µM*	u	u	16.1%	u
COc1cc(/C=N/N=C2/NC(=O)C(c3ccccc3)S2)ccc1O (centres undefined)	-15.8%	-1.5%	-4.8	27.3%	-4.6%	1.9%
SMILES	Gal4-VP16 FLuc	RORg inh	Giardia killer	ELG1 repair inh	p53 reactivation	BRCA1 expr up
O=C(N/N=C/c1cc([N+](=O)[O-])ccc1O)c1ccncc1	4.0%	u	-6.3	u	-0.7%	-67.9%
O=C(c1ccc(S(=O)(=O)N2CCCCCC2)cc1)N1CCN(c2ccccn2)CC1	-2.2%	-24.9%	1.7	u	-6.1%	-7.5%
COc1ccc(-c2noc(-c3ccccc3-c3ccccc3)n2)cc1	12.0%	15.8µM*	-1.9	2.6%	-4.2%	-19.4%
C=CCn1c(COc2ccc(Cl)cc2)nnc1SCC(=O)Nc1ccc(S(N)(=O)=O)cc1	-18.6%	40.1%	-4.9	-0.3%	8.8%	-20.5%
Cc1cc(C(=O)O)ccc1N/C=C1\CCCC(C)C1=O (centres undefined)	3.55µM*	3.55µM*	2.0	u	1.0%	-15.6%
CCOc1ccc(C(=O)CC(Sc2ccc(C)cc2)C(=O)O)cc1 (centres undefined)	u	4.47µM*	4.4	-10.9%	16.5%	-41.3%
CC(C)CSc1ccccc1NC(=O)c1sc2nc(-c3ccncc3)ccc2c1N	x	x	x	x	x	-24.4%
CC(=O)NC(=S)Nc1cc(C(F)(F)F)ccc1N1CCOCC1	u	12.6µM*	17.7	-23.5%	-10.0%	-14.0%
O=c1[nH]c(CCl)nc2cc(-c3ccc(F)cc3)sc12	u	12.6µM*	u	u	u	2.7%
COc1cc2nc(SCc3ccc(F)cc3)n(Cc3cccs3)c(=N)c2cc1OC	u	-0.7%	-3.5	u	-1.4%	-31.8%
CS(=O)(=O)N1CCN(c2ccc([N+](=O)[O-])c3cccnc23)CC1	-6.1%	-16.9%	-82.0*	u	-4.0%	0.0%
COc1ccc2nc(N=Nc3c(O)ccc4ccccc34)sc2c1	4.47µM*	1µM*	x	-16.9%	8.9%	x
CCCN1C(=O)/C(=C/c2ccc(N3CCOCC3)cc2)NC1=S	7.94µM*	3.98µM*	0.4	-21.7%	0.6%	-3.4%
Cn1cc(Cl)c(C(=O)Nc2nc3ccc(Cl)cc3s2)n1	16.8%	u	-16.2	u	u	12.6µM*
Clc1nc(Cl)c2ncn(-c3ccccc3)c2n1	x	x	-10.0	x	x	-50.2%
C=CCn1c(CCC(O)COCCC)n[nH]c1=S (centres undefined)	2.9%	-19.2%	3.0	6.2%	-0.8%	7.0%
CCCn1nc2cc(C(=O)NCCc3cccs3)ccc2c1OCC	u	6.5%	24.3	u	1.5%	11.2µM*
CC(C)(C)c1csc(NC(=O)c2ccncc2)n1	u	35.5%	-4.5	u	-2.9%	1.9%
Cc1c(O)ccc(C(=O)COc2ccc(F)cc2)c1O	-20.9%	-16.4%	-12.2	u	u	u
